ChEMBL document CHEMBL2218924, “A broad activity screen in support of a chemogenomic map for kinase signalling research and drug discovery” (Biochem J, 2013)

Experiments:
[1] = molecular target: T1, Ephrin type-B receptor 1 (Homo sapiens) (UniProt P54762); conditions: at 10 µM
T1 sequence (whole entry): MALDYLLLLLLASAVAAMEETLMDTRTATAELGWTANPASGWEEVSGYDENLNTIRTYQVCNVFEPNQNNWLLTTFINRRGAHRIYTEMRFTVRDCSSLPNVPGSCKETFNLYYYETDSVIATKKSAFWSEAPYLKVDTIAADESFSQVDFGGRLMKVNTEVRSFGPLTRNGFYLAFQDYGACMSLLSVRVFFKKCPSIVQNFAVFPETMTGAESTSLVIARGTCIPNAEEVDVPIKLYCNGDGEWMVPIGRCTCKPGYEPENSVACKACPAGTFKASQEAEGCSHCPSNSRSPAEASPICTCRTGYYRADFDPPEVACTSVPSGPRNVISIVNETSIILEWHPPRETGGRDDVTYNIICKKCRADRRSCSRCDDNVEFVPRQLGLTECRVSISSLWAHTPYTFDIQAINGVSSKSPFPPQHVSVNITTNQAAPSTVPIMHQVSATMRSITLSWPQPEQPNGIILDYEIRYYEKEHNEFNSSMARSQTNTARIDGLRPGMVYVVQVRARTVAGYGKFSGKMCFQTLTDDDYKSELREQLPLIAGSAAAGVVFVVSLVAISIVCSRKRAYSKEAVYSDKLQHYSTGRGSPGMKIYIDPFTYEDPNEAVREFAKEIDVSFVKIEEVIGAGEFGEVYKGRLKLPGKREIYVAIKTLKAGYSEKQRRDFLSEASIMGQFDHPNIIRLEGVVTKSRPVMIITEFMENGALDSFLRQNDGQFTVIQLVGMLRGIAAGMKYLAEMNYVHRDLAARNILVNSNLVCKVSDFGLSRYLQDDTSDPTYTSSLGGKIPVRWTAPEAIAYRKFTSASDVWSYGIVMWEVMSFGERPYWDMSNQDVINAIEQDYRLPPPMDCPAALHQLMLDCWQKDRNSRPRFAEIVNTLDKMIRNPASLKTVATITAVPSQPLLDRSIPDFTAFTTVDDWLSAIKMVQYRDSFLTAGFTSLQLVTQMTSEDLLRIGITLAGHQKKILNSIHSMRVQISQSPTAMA

[2] = molecular target: T2, Ephrin type-B receptor 2 (Homo sapiens) (UniProt P29323); conditions: at 1 µM
T2 sequence (whole entry): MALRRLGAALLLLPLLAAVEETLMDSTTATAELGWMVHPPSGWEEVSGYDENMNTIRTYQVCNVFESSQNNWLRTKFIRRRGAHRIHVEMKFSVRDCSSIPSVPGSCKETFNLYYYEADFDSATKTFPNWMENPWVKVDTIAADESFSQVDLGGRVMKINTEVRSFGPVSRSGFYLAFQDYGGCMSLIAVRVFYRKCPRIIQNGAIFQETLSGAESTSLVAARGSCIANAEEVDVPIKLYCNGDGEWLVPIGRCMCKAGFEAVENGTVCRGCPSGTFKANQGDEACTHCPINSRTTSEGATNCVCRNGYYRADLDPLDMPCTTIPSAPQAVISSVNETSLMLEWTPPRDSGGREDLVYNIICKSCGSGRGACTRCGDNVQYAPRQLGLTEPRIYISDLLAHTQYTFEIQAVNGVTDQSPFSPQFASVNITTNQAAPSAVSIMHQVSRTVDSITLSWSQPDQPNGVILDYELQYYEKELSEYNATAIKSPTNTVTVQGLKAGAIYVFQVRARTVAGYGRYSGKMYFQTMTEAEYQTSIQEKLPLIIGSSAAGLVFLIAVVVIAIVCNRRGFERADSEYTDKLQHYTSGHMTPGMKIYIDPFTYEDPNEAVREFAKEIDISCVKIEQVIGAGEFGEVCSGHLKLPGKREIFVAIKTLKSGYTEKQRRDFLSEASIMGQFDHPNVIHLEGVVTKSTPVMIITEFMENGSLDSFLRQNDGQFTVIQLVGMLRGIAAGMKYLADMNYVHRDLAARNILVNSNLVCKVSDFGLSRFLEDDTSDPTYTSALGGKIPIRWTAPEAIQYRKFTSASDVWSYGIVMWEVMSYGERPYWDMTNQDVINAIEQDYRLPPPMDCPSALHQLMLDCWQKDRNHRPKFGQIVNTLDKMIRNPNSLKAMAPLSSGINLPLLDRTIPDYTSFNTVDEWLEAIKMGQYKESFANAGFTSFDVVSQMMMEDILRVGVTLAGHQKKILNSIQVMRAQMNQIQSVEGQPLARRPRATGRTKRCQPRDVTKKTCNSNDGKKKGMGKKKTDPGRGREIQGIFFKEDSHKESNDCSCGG

[3] = molecular target: T2, Ephrin type-B receptor 2 (Homo sapiens); conditions: at 10 µM
[4] = molecular target: T3, Ephrin type-B receptor 3 (Homo sapiens) (UniProt P54753); conditions: at 1 µM
T3 sequence (whole entry): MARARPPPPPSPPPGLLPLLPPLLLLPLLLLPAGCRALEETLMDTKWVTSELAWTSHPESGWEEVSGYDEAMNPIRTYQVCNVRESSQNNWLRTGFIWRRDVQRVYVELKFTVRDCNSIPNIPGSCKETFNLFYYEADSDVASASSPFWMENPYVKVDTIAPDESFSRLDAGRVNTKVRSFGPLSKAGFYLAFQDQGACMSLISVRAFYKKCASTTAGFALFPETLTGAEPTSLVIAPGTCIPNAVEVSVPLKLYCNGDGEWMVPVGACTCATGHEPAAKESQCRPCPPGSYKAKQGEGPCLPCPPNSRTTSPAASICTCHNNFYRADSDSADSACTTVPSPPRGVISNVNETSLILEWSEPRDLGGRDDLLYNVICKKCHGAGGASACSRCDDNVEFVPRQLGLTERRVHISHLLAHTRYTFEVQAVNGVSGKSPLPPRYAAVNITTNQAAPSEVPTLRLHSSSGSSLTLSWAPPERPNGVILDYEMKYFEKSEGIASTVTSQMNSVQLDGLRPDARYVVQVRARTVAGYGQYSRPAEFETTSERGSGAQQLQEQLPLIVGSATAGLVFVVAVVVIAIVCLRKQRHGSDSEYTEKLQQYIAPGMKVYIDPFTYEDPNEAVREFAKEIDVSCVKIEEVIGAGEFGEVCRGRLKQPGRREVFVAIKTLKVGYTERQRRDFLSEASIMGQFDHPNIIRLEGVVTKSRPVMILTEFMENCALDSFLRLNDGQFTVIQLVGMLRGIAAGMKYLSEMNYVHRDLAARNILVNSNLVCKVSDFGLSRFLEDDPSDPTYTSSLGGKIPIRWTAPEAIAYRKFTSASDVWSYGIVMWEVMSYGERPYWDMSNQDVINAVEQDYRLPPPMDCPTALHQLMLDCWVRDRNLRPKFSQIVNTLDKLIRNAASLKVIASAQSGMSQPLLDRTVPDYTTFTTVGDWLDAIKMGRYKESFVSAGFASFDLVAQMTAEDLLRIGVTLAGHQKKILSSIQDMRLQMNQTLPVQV

[5] = molecular target: T3, Ephrin type-B receptor 3 (Homo sapiens); conditions: at 10 µM
[6] = molecular target: T4, Ephrin type-B receptor 4 (Homo sapiens) (UniProt P54760); conditions: at 1 µM
T4 sequence (whole entry): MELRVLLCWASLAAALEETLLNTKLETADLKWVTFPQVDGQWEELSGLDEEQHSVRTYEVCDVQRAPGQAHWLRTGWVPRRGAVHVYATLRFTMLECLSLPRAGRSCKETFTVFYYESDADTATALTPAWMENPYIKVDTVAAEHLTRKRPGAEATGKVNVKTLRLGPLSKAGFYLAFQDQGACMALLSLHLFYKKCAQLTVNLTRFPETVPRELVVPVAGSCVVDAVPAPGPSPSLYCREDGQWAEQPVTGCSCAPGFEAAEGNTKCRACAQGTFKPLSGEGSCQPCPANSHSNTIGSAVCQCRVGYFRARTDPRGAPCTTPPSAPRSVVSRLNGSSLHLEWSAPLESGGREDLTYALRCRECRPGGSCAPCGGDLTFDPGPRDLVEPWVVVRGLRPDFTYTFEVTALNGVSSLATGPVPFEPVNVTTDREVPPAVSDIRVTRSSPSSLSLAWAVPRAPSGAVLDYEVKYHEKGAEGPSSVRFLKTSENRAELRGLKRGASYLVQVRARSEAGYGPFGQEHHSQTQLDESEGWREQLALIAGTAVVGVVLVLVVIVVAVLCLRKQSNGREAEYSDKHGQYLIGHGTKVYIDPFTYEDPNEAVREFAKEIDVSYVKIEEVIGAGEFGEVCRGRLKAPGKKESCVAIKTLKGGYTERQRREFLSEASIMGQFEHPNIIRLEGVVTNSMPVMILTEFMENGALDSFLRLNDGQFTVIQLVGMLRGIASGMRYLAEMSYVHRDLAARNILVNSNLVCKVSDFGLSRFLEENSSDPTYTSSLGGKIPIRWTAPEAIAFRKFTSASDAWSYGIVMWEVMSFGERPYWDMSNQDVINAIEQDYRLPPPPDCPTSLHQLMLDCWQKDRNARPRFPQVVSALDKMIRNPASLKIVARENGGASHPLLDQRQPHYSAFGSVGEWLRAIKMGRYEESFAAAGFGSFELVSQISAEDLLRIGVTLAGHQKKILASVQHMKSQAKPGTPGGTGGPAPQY

[7] = molecular target: T4, Ephrin type-B receptor 4 (Homo sapiens); conditions: at 10 µM
[8] = molecular target: Receptor tyrosine-protein kinase erbB-4 (Homo sapiens) (UniProt Q15303); conditions: at 1 µM
Sequence of Receptor tyrosine-protein kinase erbB-4 (Homo sapiens) (Q15303 whole entry): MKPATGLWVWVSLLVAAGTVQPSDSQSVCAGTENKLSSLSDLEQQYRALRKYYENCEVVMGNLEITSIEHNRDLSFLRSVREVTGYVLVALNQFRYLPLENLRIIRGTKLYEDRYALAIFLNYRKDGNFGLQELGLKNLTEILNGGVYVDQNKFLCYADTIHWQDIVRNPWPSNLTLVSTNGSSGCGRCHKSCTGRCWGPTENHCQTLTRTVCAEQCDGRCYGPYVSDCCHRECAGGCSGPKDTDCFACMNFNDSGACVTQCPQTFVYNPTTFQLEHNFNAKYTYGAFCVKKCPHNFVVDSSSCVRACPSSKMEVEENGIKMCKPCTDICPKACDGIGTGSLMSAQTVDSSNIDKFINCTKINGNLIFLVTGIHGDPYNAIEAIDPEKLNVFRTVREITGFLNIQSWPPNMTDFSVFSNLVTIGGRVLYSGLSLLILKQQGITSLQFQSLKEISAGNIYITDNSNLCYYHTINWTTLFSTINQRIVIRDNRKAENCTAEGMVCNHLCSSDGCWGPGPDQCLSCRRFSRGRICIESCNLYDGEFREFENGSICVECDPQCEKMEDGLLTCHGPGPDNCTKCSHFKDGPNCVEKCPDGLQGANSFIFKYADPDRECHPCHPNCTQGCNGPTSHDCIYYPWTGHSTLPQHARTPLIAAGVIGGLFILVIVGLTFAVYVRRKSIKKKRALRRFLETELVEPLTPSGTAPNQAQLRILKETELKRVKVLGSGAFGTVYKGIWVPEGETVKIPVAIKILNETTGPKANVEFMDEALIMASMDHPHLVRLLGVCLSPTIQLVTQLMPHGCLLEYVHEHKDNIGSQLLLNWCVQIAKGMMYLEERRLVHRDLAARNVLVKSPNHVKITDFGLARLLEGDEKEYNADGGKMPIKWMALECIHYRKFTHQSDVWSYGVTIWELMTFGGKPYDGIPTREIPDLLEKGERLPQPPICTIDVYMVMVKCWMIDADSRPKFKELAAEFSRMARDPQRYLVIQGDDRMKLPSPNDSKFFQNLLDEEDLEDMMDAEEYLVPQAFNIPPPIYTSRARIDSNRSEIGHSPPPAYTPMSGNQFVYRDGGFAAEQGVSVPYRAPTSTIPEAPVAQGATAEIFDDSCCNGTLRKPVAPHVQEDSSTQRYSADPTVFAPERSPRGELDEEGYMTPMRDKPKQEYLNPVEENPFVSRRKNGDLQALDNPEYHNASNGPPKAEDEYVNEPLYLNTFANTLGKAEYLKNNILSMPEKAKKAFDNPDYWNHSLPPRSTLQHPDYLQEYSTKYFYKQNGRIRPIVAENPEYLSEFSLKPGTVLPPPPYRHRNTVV

[9] = molecular target: Receptor tyrosine-protein kinase erbB-4 (Homo sapiens) (UniProt Q15303); conditions: at 10 µM
[10] = molecular target: Focal adhesion kinase 1 (Homo sapiens) (UniProt Q05397); conditions: at 1 µM
[11] = molecular target: Focal adhesion kinase 1 (Homo sapiens) (UniProt Q05397); conditions: at 10 µM
[12] = molecular target: Fibroblast growth factor receptor 1 (Homo sapiens) (UniProt P11362); conditions: at 1 µM
[13] = molecular target: Fibroblast growth factor receptor 1 (Homo sapiens) (UniProt P11362); conditions: at 10 µM
[14] = molecular target: Fibroblast growth factor receptor 2 (Homo sapiens) (UniProt P21802); conditions: at 1 µM
Sequence of Fibroblast growth factor receptor 2 (Homo sapiens) (P21802 22-821 limits assumed): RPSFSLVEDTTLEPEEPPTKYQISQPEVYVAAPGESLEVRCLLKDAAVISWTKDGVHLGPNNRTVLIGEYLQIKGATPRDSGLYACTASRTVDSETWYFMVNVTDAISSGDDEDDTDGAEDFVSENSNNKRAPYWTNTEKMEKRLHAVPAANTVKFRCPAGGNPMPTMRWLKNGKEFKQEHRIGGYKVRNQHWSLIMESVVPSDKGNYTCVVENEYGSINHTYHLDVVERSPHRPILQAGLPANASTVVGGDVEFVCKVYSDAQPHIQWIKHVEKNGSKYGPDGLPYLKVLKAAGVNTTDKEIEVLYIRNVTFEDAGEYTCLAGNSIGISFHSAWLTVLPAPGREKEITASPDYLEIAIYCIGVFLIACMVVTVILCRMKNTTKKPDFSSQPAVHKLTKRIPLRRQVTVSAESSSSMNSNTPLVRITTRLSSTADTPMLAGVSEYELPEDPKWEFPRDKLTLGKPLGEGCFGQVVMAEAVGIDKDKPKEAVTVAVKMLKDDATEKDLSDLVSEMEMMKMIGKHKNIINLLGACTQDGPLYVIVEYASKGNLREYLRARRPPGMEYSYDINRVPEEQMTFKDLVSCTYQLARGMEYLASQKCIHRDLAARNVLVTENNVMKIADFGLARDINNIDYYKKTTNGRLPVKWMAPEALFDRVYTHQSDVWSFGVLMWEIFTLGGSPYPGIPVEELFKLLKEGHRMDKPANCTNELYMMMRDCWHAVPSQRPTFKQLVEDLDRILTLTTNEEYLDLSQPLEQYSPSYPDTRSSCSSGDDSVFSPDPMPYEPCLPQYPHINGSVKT

[15] = molecular target: Fibroblast growth factor receptor 2 (Homo sapiens) (UniProt P21802); conditions: at 10 µM
[16] = molecular target: Fibroblast growth factor receptor 3 (Homo sapiens) (UniProt P22607); conditions: at 1 µM
Sequence of Fibroblast growth factor receptor 3 (Homo sapiens) (P22607 23-806 limits assumed): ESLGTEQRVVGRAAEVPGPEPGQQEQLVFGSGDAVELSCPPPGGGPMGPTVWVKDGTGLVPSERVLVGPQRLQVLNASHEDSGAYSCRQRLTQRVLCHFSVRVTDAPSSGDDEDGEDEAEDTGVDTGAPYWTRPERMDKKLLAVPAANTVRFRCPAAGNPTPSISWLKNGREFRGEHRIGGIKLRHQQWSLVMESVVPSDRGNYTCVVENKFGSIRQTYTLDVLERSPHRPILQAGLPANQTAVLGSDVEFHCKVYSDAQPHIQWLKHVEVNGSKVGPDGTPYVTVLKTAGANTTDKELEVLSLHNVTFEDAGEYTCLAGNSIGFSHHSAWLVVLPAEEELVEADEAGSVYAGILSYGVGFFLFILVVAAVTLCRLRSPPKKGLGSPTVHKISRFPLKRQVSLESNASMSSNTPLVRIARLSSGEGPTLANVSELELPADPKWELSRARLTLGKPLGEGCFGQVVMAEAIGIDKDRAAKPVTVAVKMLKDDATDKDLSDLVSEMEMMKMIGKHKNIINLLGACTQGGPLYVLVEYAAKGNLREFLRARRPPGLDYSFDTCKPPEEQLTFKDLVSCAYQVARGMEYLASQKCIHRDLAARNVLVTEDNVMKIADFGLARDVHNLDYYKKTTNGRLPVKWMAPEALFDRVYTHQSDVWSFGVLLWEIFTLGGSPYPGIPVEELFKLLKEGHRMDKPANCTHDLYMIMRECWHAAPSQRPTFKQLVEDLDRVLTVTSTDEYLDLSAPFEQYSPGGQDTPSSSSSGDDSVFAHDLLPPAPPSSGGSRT

[17] = molecular target: Fibroblast growth factor receptor 3 (Homo sapiens) (UniProt P22607); conditions: at 10 µM
[18] = molecular target: Fibroblast growth factor receptor 4 (Homo sapiens) (UniProt P22455); conditions: at 1 µM
Sequence of Fibroblast growth factor receptor 4 (Homo sapiens) (P22455 22-802 limits assumed): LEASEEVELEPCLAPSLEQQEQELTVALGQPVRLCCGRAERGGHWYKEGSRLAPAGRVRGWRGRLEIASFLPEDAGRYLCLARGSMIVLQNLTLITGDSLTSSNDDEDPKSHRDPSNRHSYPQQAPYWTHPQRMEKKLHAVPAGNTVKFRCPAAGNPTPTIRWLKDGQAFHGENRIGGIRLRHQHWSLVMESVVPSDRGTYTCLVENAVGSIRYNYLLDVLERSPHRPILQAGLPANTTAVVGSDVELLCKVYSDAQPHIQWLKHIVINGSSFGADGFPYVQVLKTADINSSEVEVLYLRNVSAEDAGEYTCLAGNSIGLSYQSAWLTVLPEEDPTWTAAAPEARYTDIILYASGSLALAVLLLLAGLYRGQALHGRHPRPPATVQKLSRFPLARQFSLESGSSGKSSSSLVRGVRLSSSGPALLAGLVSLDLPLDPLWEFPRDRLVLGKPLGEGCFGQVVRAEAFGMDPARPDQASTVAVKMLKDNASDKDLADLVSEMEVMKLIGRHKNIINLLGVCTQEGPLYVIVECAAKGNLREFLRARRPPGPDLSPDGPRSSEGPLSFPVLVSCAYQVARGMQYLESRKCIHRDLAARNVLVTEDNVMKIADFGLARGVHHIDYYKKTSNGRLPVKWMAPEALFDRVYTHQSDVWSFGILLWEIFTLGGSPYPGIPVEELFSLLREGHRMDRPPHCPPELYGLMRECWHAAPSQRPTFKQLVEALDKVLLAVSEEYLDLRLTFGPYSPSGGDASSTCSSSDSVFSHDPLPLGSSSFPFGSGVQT

[19] = molecular target: Fibroblast growth factor receptor 4 (Homo sapiens) (UniProt P22455); conditions: at 10 µM
[20] = molecular target: Tyrosine-protein kinase Fer (Homo sapiens) (UniProt P16591); conditions: at 1 µM
Sequence of Tyrosine-protein kinase Fer (Homo sapiens) (P16591 whole entry, looked up): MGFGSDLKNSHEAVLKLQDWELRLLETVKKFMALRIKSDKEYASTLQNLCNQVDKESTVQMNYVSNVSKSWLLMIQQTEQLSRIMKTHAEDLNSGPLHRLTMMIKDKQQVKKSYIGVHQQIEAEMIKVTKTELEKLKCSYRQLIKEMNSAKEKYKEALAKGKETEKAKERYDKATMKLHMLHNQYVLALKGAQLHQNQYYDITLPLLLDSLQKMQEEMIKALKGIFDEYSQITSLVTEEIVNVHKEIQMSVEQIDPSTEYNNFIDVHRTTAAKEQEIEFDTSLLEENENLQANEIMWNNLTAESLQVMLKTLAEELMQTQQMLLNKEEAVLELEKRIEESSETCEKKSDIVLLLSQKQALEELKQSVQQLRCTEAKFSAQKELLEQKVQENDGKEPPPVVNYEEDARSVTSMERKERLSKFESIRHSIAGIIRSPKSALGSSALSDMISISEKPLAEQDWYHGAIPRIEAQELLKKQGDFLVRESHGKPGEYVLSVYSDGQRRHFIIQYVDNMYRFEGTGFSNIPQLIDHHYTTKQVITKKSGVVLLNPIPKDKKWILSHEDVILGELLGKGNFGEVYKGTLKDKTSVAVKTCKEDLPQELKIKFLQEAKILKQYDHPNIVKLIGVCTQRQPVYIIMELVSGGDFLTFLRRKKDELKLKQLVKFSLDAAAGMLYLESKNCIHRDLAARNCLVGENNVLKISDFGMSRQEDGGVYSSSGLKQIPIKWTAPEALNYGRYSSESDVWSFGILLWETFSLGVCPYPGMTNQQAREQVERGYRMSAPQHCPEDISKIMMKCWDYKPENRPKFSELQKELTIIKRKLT

## COc1cccc(-c2cc(=O)c3ccccc3o2)c1N
[1]
  residual activity: 100%
[2]
  residual activity: 118%
[3]
  residual activity: 132%
[4]
  residual activity: 107% (inactive)
[5]
  residual activity: 112%
[6]
  residual activity: 94%
[7]
  residual activity: 109%
[8]
  residual activity: 90%
[9]
  residual activity: 93%
[10]
  residual activity: 115%
[11]
  residual activity: 116%
[12]
  residual activity: 143%
[13]
  residual activity: 105%
[14]
  residual activity: 102%
[15]
  residual activity: 92%
[16]
  residual activity: 100%
[17]
  residual activity: 99%
[18]
  residual activity: 128%
[19]
  residual activity: 98%
[20]
  residual activity: 107%

## CCN(CC)CCCCN1c2ccccc2Oc2ccc(Cl)cc21
[1]
  residual activity: 117%
[2]
  residual activity: 122%
[3]
  residual activity: 121%
[4]
  residual activity: 106% (inactive)
[5]
  residual activity: 132%
[6]
  residual activity: 109%
[7]
  residual activity: 133%
[8]
  residual activity: 102%
[9]
  residual activity: 95%
[10]
  residual activity: 144%
[11]
  residual activity: 108%
[12]
  residual activity: 113%
[13]
  residual activity: 82%
[14]
  residual activity: 108%
[15]
  residual activity: 112%
[16]
  residual activity: 110%
[17]
  residual activity: 99%
[18]
  residual activity: 129%
[19]
  residual activity: 90%
[20]
  residual activity: 117%

## CC(C)n1cnc2c(NCc3ccccc3)nc(NCCCO)nc21
[1]
  residual activity: 79%
[2]
  residual activity: 111%
[3]
  residual activity: 115%
[4]
  residual activity: 121% (inactive)
[5]
  residual activity: 104%
[6]
  residual activity: 100%
[7]
  residual activity: 88%
[8]
  residual activity: 52%
[9]
  residual activity: 45%
[10]
  residual activity: 97%
[11]
  residual activity: 57%
[12]
  residual activity: 104%
[13]
  residual activity: 65%
[14]
  residual activity: 111%
[15]
  residual activity: 87%
[16]
  residual activity: 111%
[17]
  residual activity: 93%
[18]
  residual activity: 104%
[19]
  residual activity: 81%
[20]
  residual activity: 102%
